# According to PubChem BioAssay AID1259415 (National Center for Advancing Translational Sciences (NCATS), 2018):
# The whole screen tested about 410,000 compounds, of which about 18,000 (4.4%) were called active. Roughly 7% stayed inconclusive and do not appear here. Shown is part of a subset that was picked to be rich in actives. Unmarked numbers belong to inactive results. No stated cut-off is given here; in the data, active means activity change below about -60%; inconclusive means no clear call, values can overlap the other calls; inactive means above about -39%.
# Test: qHTS Assay for inhibitors of the human cytomegalovirus (HCMV)
# Details: HFF cells, HCMV-luciferase reporter, 72 h; at 57.5 µM; hits give low values
# Source text: NCGC Assay Overview: Infection with human cytomegalovirus (HCMV) continues to pose significant threats for pregnant women and immunocompromised hosts. HCMV causes serious morbidity and mortality in transplant recipients, and congenital HCMV is the leading infectious cause of mental retardation and deafness in children. In the 1990s, the annual costs associated with the disease burden of congenital CMV were estimated at around $2 billion. A HCMV vaccine is not available yet and HCMV therapies result in intolerable side effects and emergence of drug resistant viruses. […] Towards this goal we have developed and characterized a luciferase HCMV reporter that was initially used in 96 well plates and then optimized to 1536-well plates for utilization in screening of the MLSMR collection, the NGCG diversity collection and the NCGC Pharmaceutical Collection of approved and investigational drugs.
# NCGC Assay Protocol Summary:
# This is a cell-based assay for HCMV inhibition in HFFs cells. The screening used 2 compound doses and the HCMV-luciferase at MOI of 1 PFU/cell. Cells were treated and infected with HCMV. At 72 h post infection cell lysates were collected and luciferase activity was determined using the Glomax-Multi + Detection System (Promega, Madison, WI). Data were normalized to the controls for basal activity (buffer only) and known HCMV inhibitors Salinmoycin.
# 1536-well assay protocol for the assay:
# (1) Add 3 ul CMV/HFF cell culture. 1000 cells/well in DMEM nirmal media.
# (2) Incubate 16 hr at 37C.
# (3) Add 23 nl control compound, 10uM of Salinomycin.
# (4) Add 23 nl compounds in DMSO solution.
# (5) Add 3 ul CMV suspension. Final 1 puf/ul, Virus stock 2000pfu/ul
# (6) Incubate 72 hrs at 37C.
# (7) Add 4 ul OneGlo Luc Reagent.
# (8) Incubate 5 min at room temperature.
# On the % scale 0 is the no-effect control and ±100 the full control effect.
row,Structure (SMILES),"activity change, negative = inhibition"
1,CCOC(=O)c1ccc(NC(=O)CSc2nc3c([nH]c4ccccc43)c(=O)n2C)cc1,-81.7% (active)
2,CCOC(=O)Nc1ccc2c(c1)N(C(=O)CN1CCN3CCCC3C1)c1ccccc1CC2 (stereo unspecified),74.9%
3,Cc1ccc(S(=O)(=O)Oc2ccc(/C=N/NC(=O)c3c(Cl)cnn3C)cc2)cc1,22%
4,Cc1ccc(-n2c(C)nnc2SCC(=O)NC2CC2)cc1,17.2%
5,Cc1nnc(SCc2nc3ccccc3nc2C)s1,32.2%
6,COc1ccccc1C1C2=C(COC2=O)Nc2cc3c(cc21)OCO3 (stereo unspecified),-87.9% (active)
7,O=C(CSc1nc(=O)[nH]c2c1CCCC2)Nc1cc(C(F)(F)F)ccc1Cl,-20.6%
8,CN(C(=O)CSc1nc2ccc(NC(=O)COc3ccccc3)cc2s1)c1ccccc1,-30%
9,CCN(CC)c1ccc(NC(=O)Cn2nc3c(cc2=O)CCCC3)c(C)c1,-12.7%
10,N#Cc1cccc(NC(=O)COC(=O)c2ccccc2C(=O)c2ccc(Cl)c([N+](=O)[O-])c2)c1,-99.2% (active)
11,Cc1ccc2nc(COc3ccc(NC(=O)COc4ccccc4F)cc3)cc(=O)n2c1,20.4%
12,CC(C)Nc1nnc(SCC(=O)/C=C2\N(C)c3ccccc3C2(C)C)s1,-65.1% (active)
13,COc1ccc(C2NC(=S)NC3=C2CCc2ccccc23)cc1OC (stereo unspecified),-13.4%
14,CC(C)Oc1ccc(NC(=O)c2cc3ccccc3o2)cc1,84.8%
15,O=C(c1ccc(Cl)cc1)n1nc(-c2cccnc2)nc1NCc1ccc(F)cc1,4.96%
16,CCOC(=O)Cc1csc(NC(=O)CN(C)S(=O)(=O)c2ccc3c(c2)CCC(=O)N3)n1,14.5%
17,COc1cc(OC)c(NC(=O)c2cnc(N3CCCC3)nc2C)cc1Cl,-14.2%
18,COc1ccccc1CNC(=O)C(Cc1ccccc1)NS(=O)(=O)c1ccc2c(c1)oc(=O)n2C (stereo unspecified),5.72%
19,Cc1cc(Cl)ccc1C(=O)C1CCCN(C(=O)c2nonc2C)C1 (stereo unspecified),-27.9%

row,Structure (SMILES),"activity change, negative = inhibition"
1,COc1cc2[nH]c(=S)n(Cc3ccc(F)cc3)c(=O)c2cc1OC,-63.8% (active)
2,COc1ccc(-c2nonc2NC(=O)c2oc3ccc(F)cc3c2C)cc1OC,-12.8%
3,CCc1c(Nc2ccccc2C)nc(N)[nH]c1=O,90.6%
4,O=C(c1cnn(-c2ccc(F)cc2)c1-n1cccc1)N1CCN(c2ccc(F)cc2)CC1,-8.43%
5,CCN(CC)S(=O)(=O)c1ccc(C(=O)N2CCN(C3=NS(=O)(=O)c4ccccc43)CC2)cc1,-15.4%
6,CCc1nnc(SCc2nc(-c3cccc(C)c3)oc2C)c2cc3sc(C)cc3n12,22.7%
7,O=C1CCCCN1CCCC(=O)N1CCCC(Nc2ccc(F)cc2)C1 (stereo unspecified),4.92%
8,O=[N+]([O-])c1ccc(N/N=C2/CCCCC2c2ccccn2)c([N+](=O)[O-])c1 (stereo unspecified),4.73%
9,CCOC(=O)C1=C(N)N(c2ccc(C)cc2)C2=C(C(=O)CCC2)C1c1cccs1 (stereo unspecified),-86.5% (active)
10,O=C(C1CC1)N1N=C(c2ccc(Br)cc2)CC1(O)C(F)(F)F (stereo unspecified),10%
11,Cc1ccc(NC(=O)CN(C)C(=O)Cn2nnc(-c3ccccc3)n2)cc1,-24.5%
12,CC(=O)NC(Cc1ccc(F)c(F)c1)C(=O)NC1CCN(c2nnnn2-c2ccccc2)CC1 (stereo unspecified),-16%
13,Cc1ncoc1C(=O)N1CCCC(C(=O)c2ccc3c4c(cccc24)CC3)C1 (stereo unspecified),-68.2% (active)
14,COc1ccc(S(=O)(=O)Nc2cc(C)on2)cc1NC(C)=O,61.3%
15,O=C(COC(=O)c1ccccc1F)Nc1cc(S(=O)(=O)N2CCOCC2)ccc1N1CCCC1,-28.5%
16,CC(C)Nc1ncnc2c1nnn2Cc1ccccc1,45.3%
17,CN1c2ccccc2[C@@]2(CCN=C2N2CCOC2=O)[C@H]1c1cn(C)c2ccccc12,7.43%
18,COC(=O)c1ccc(COC(=O)CNC(=O)c2cccc(OC)c2)o1,-25.9%
19,CCN(C(=O)Cn1c(=O)nc(-c2ccccc2)c2cc(Cl)ccc21)c1cccc(C)c1,-20.1%

row,Structure (SMILES),"activity change, negative = inhibition"
1,CCn1c(CNC(=O)c2ccccc2)nnc1SCC(=O)N1CCN(c2ccccc2)CC1,-25.6%
2,CCCCCCc1cc2cc(-c3nnc(-c4ccccc4)o3)c(=O)oc2cc1O,-100% (active)
3,Cc1ccc(N2CCN(c3ccc([N+](=O)[O-])cn3)CC2)c(C)c1,-6%
4,Cc1ccc(C)c(Cn2c(C)c(CNCc3ccc(F)cc3)c(C(=O)O)c2C)c1,18.1%
5,C/C(CC(C)C)=N\Oc1nc(C)cc(C)n1,-62.7% (active)
6,COc1ccc(C(C)(O)c2nc(-c3cc(F)cc(F)c3)cs2)cc1 (stereo unspecified),-96% (active)
7,CCNC(=O)c1cnn(-c2ccccc2)c1-c1ccccc1,-99.9% (active)
8,Cc1ccc(NC(=O)CN2CCCCC2)c2c1CC(C)(C)O2,-63% (active)
9,O=C(/C=C/c1cccs1)c1cc(Cl)ccc1OC(=O)N1CCOCC1,-92.8% (active)
10,O=C(NC1(C(F)(F)F)N=C(c2ccccc2)N(C2CCCCC2)C1=O)c1ccccc1F (stereo unspecified),-18.3%
11,O=C(CN1C(=O)CCn2nc(-c3ccccc3)cc21)NCc1ccccc1,6.04%
12,O=C(NCCCN1CCN(c2ccc(F)cc2)CC1)Nc1ccc([N+](=O)[O-])cc1,-37.5%
13,COC(C(=O)NCc1ccccc1C)c1ccccc1 (stereo unspecified),-7.11%
14,COCCCNC(=S)NNC(=O)C(O)(c1ccccc1)c1ccccc1,-17.8%
15,COc1cc2c(cc1NC(=O)CN1CCN(S(=O)(=O)c3ccc(F)cc3)CC1)oc1ccccc12,63.3%
16,CC1CCCN(c2csc3ccc(F)cc3c2=O)C1 (stereo unspecified),20.9%
17,COc1cccc(OC)c1C(=O)OCC(=O)/C(C#N)=C(\C)N,-27.5%
18,Cc1sc2ncn(CC(=O)N3CCN(c4ccc(F)cc4)CC3)c(=O)c2c1S(=O)(=O)N1CCN(c2ncccn2)CC1,-4.66%
